Measurements reported in PubChem BioAssay AID686979 (National Center for Advancing Translational Sciences (NCATS), 2013).
Screen size: about 420,000 compounds; about 50,000 (12%) were called active. About 26% were inconclusive and are not listed. Many of the other results were omitted from the sample, so actives are more common in it than they were. Unmarked numbers belong to inactive results. Calls come from the whole dose curve; as a rule, active = well fitted inhibition curve with a large enough effect; inconclusive = small, poorly fitted or top-dose-only effect; inactive = flat fitted curve, though single readings scatter.

Assay: qHTS for Inhibitors of human tyrosyl-DNA phosphodiesterase 1 (TDP1): qHTS in cells in presence of CPT; note: nearly all actives have a fitted effect of over 55% in size
Conditions: chicken DT40 Tdp1-/-;hTDP1 cells + 20 nM CPT, ATP luminescence, 48 h; series mostly up to 46.2 µM; activity change, negative = growth inhibition: at the top concentration
Procedure, shortened: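 Chicken DT40 Tdp1-/- cells complemented with human TDP1, 400 cells/well, exposed to compounds plus 20 nM camptothecin for at least 48 h at 37 C; viability read as ATP content by CellTiter-Glo luminescence.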
% is set by controls: 0 for no effect and ±100 for the full control effect; potency is the fitted concentration of half-maximal effect.

| Compound | activity change, negative = growth inhibition | Potency |
| --- | --- | --- |
| CCN(CC)Cc1c(C(=O)N/N=C/c2cccc(OCc3ccc(F)cc3)c2)nnn1-c1nonc1N | -7.48% | – |
| CCn1c(SCC(=O)N/N=C/c2ccccc2OCC(=O)O)nnc1-c1ccc(C(C)(C)C)cc1 | 9.93% | – |
| COc1ccc(-c2nn(-c3ccccc3)cc2/C=C\C(=O)N2CCOCC2)cc1[N+](=O)[O-] | 12.3% | – |
| CC(CCN1CCN=C1N(C)C)c1ccccc1 (centres undefined) | -1.58% | – |
| O=C(Nc1cccc(Cl)c1)OCc1ccccn1 | -0.874% | – |
| Cc1ccc(S(=O)(=O)N[C@@H](Cc2ccccc2)C(=O)N2CCC(C(=O)N[C@H](C(=O)O)C(C)O)CC2)cc1 (some centres undefined) | 9.5% | – |
| Cc1nc2ccccc2c2oc(C(=O)NCCCN3CCC(C)CC3)cc12 | -23.5% | – |
| Cc1cc(C)cc(NC(=O)NC2CCN(CC(=O)Nc3cccc(Cl)c3C)CC2)c1 | -18% | – |
| CCOC(=O)c1cc2c(=O)n3ccccc3nc2n(CCCOC)c1=NC(=O)C(C)(C)Oc1ccc(Cl)cc1 | -18.4% | – |
| CN(Cc1ccccc1)C(=O)COC(=O)/C=C/c1ccc2c(c1)OCO2 | 4.78% | – |
| Cc1ccc(NC(=S)NCCN2CCOCC2)cc1 | 9.2% | – |
| CCOc1ccc(N(CC)C(=O)c2cc3c(=O)oc4ccccc4c3s2)cc1 | -22.2% | – |
| COc1ccc(-c2ccc3[nH]c4c(c3c2)CCN2C[C@H]3[C@H](C)ON(C)[C@H]3C[C@@H]42)cc1 | – | 20.6 µM (active) |
| COc1ccccc1/C=C/C(=O)NC1CC2CCC1C2 (centres undefined) | -17.6% | – |
| NS(=O)(=O)c1ccc(NC(=O)COC(=O)c2c3c(nc4ccccc24)/C(=C\c2ccc4c(c2)OCO4)CCC3)cc1 | – | 18.4 µM (active) |
| COc1ccc(S(=O)(=O)N(C)CC(=O)N2CCCC2)cc1 | 2.13% | – |
| O=C(Nc1ccccc1)c1ccc(NC(=O)c2cccs2)cc1 | -21.6% | – |
| Cc1ccc(C(=O)Nc2cccc(-c3nc(CNC(=O)c4ccccc4-n4cccn4)c(C)o3)c2)s1 | -16.4% [at 9.04 µM] | – |
| CC(C)Cn1c(N2CCN(C(=O)/C=C/c3ccccc3)CC2)nc2ccccc21 | – | 18.4 µM (active) |
| O=C(c1cccnc1)N1CCN(S(=O)(=O)c2cccs2)CC1 | -5.05% | – |
| COCCn1c(=O)[nH]c2cc(C(=O)NCc3cccnc3)ccc2c1=O | 7.55% | – |
| O=C(NC1CCCCC1)c1cc([N+](=O)[O-])ccc1N1CCOCC1 | -4.33% | – |
| COc1ccc(CCn2ccc(O)c(Cc3ccc(Cl)cc3Cl)c2=O)cc1OC | 3.26% | – |
| CC(=O)Nc1ccc(OCC(=O)NCc2ccc(C)cc2)cc1 | 1.79% | – |
| O=C(CN1C(=O)S/C(=C\c2ccccc2F)C1=O)NCCCn1ccnc1 | -17.7% | – |

| Compound | activity change, negative = growth inhibition | Potency |
| --- | --- | --- |
| COc1ccc(-n2nc(C(=O)NCC(=O)N3CCC(C(N)=O)CC3)c3ccccc3c2=O)cc1OC | -4.29% | – |
| Cc1ccc(Cl)c(NC(=O)CN(C)CC(=O)Nc2ccc(F)c(F)c2F)c1Cl | -27.2% | – |
| Cc1ccc(C(=O)O)cc1N1C(=O)CCCC1=O | 9.25% | – |
| CCOC(=O)[C@H](CCc1ccccc1)N[C@@H](C)C(=O)N1CC2(C[C@H]1C(=O)O)SCCS2 | -0.389% | – |
| COC(=O)Cc1[nH]n(-c2nc3ccccc3s2)c(=O)c1C(C)=Nc1ccc(OC)cc1 | – | 5.17 µM (active) |
| CN1CCN(C(=O)c2ccc(NC(=O)c3ccc(Br)o3)cc2)CC1 | 7.4% | – |
| Cc1ccccc1NC(=O)C(C)OC(=O)CCC(=O)N(CC(C)C)c1c(N)n(CC(C)C)c(=O)[nH]c1=O (centres undefined) | 3.98% | – |
| COc1ccc(NC(=O)c2sc(N)nc2-c2ccccc2)cc1 | -14.4% | – |
| Cc1ccc(OC(=O)CCC(=O)Nc2ccc(Br)cc2)cc1 | 3.44% | – |
| OCCNc1nc(Nc2ccc(Cl)c(Cl)c2)nc2ccccc12 | – | 18.4 µM (active) |
| Cc1ccc(NS(=O)(=O)c2ccc(-c3ccc(=O)[nH]n3)o2)c(C)c1 | -23% | – |
| CCc1nc2ccc(C(=O)NC3CCN(Cc4ccccc4)CC3)cn2c1N(C)CCN1CCOCC1 | -5.59% | – |
| O=C(Nc1ccc(F)cc1)c1cccnc1N1CCOCC1 | -2.24% | – |
| CCN(CC(=O)NCC(=O)Nc1cccc(C)c1C)Cc1ccccc1 | -19.9% | – |
| Cc1ccc(CN2C(=O)SC(Nc3ccccc3)C2=O)cc1 (centres undefined) | -16.3% | – |
| COc1cc(C(=O)Nc2cc(C(F)(F)F)ccc2N2CCOCC2)ccc1O | -4.87% | – |
| C(=Nc1ccc(/C=C/c2ccnc3ccccc23)cc1)c1cc2c3c(c1)CCCN3CCC2 | – | 11.2 µM (active) |
| COC(=O)c1scc(-c2ccc(C)cc2)c1S(=O)(=O)Nc1cc(Cl)c(OC)cc1OC | – | 13 µM (active) |
| OC(COc1ccc(F)cc1Cl)CN1CCc2ccccc2C1 (centres undefined) | – | 20.6 µM (active) |
| N/C(=N/O)c1cccn1Cc1ccccc1[N+](=O)[O-] | -10.3% | – |
| Cc1ccc(S(=O)(=O)N2CCN(C)CC2)cc1 | 18.1% | – |
| Cc1cc(C)c(S(=O)(=O)N2C=CC(C(F)(F)F)=NCC2)c(C)c1 | 2.91% | – |
| O=C(Nc1cccc(Br)c1)C1CC(=O)N(C2CCCC2)C1 (centres undefined) | 0.73% | – |
| O=C(c1cn(CC2CCCN(Cc3cc4ccccc4s3)C2)nn1)N1CCCC1 (centres undefined) | 11.8% | – |
| COc1cc(-c2nc(S(=O)(=O)c3ccc(Cl)cc3)c(N(C)C)o2)cc(OC)c1OC | -27.9% | – |

| Compound | activity change, negative = growth inhibition | Potency |
| --- | --- | --- |
| CN(CC(=O)Nc1ccc(F)cc1)CC(=O)N1CCCCC1 | 4.19% | – |
| CSc1ncnc2c1ncn2CCCNCC(C)c1ccccc1 (centres undefined) | 1.45% | – |
| CCOc1ccc(OCC)c(NS(=O)(=O)c2ccc3[nH]c(=O)ccc3c2)c1 | -20.2% | – |
| Cc1nn(C)cc1C(=O)c1ccccc1 | 10.1% | – |
| COc1ccc(/C(C)=N/N2CCOCC2)c(O)c1 | 2.69% | – |
| COCCCn1cc(CN2CC(N(C)C)CS2(=O)=O)nn1 (centres undefined) | -6.4% | – |
| COc1ccc(CC(=O)Nc2nnc3n2CCS3)cc1OC | -12.5% | – |
| Cc1ccc(-c2noc(CSc3nnc(-c4ccncc4)n3-c3ccc(F)cc3)n2)cc1 | – | 11.6 µM (active) |
| COc1ccc(CCNC(=O)CN(C)S(=O)(=O)c2ccc3nc(C)sc3c2)cc1OC | -27.7% | – |
| CCc1ccccc1NC(=O)c1ccc(F)c(S(=O)(=O)NC2CCCCCC2)c1 | -21.5% | – |
| COCCN1Cc2cccc(C(=O)Nc3ccccc3OC)c2C1=O | -15% | – |
| CCc1ccc(N(C(=O)c2csnn2)C(C(=O)NC2CCCCC2)c2cccnc2)cc1 (centres undefined) | -12.1% | – |
| COc1ccc(-c2oc3ncnc(NCCCO)c3c2-c2ccc(OC)cc2)cc1 | – | 20.6 µM (active) |
| CCOc1cc(/C=N/NC(=O)c2cccc(S(=O)(=O)N3CCOCC3)c2)ccc1OCC(=O)N(C)C | 0.118% | – |
| COc1ccc(CNC(=O)CCN2C(=O)c3ccccc3C2=O)cc1 | -3.64% | – |
| COc1ccc(C(=O)OCC(=O)NCCCc2ccccc2)cc1OC | -4.58% | – |
| COc1ccc(C2=NOC(C(=O)NCc3ccco3)C2)cc1OC (centres undefined) | – | 2.59 µM (active) |
| Cn1cc(C(=O)NCc2ccccc2F)cn1 | -0.179% | – |
| Cc1noc(C)c1C(=O)NCC1COc2ccccc2O1 (centres undefined) | -23.6% | – |
| COc1ccc(C(=O)NC(=S)NNC(=O)CCc2ccccc2)cc1 | – | 8.2 µM (active) |
| CC1(C)CC2CC(C)(CN2c2ncnc3ccc(Br)cc23)C1 (centres undefined) | – | 5.17 µM (active) |
| CC1CCCN(S(=O)(=O)c2ccc(C(=O)Nc3nnc(-c4ccncc4)o3)cc2)C1 (centres undefined) | – | 11.6 µM (active) |
| COc1cc(C)nc(N2CCCC(C(=O)NCC(C)C)C2)n1 (centres undefined) | -14.4% | – |
| COCC(C)n1c(SCc2ccc(C(=O)OC)o2)nc2ccccc2c1=O (centres undefined) | – | 7.31 µM (active) |
| Cc1ccc(CNC(=O)CCN2C(=O)[C@@H]3Cc4ccccc4CN3C2=O)cc1 | -1.28% | – |

| Compound | activity change, negative = growth inhibition | Potency |
| --- | --- | --- |
| CC1=C(C(=O)N2CCOCC2)CC(CC(=O)NCc2cccs2)C(=O)N1CCCN1CCCC1=O (centres undefined) | 0.543% | – |
| COc1ccc(Cn2ccn(Cc3cccc(OC)c3)c(=O)c2=O)cc1 | -27% | – |
| COc1ccc(N(C)C(=O)C2CCN(S(=O)(=O)c3cc(Br)cc4c3N(C(C)=O)CC4)CC2)cc1 | -3.73% | – |
| CCOC(=O)C1CCN(C(c2cc3cc(C)cc(C)c3[nH]c2=O)c2nnnn2C2CCCCC2)CC1 (centres undefined) | -25.1% | – |
| Cc1ccc2nc(COc3cccc(NC(=O)c4cccc(Cl)c4)c3)cc(=O)n2c1 | 5.1% | – |
| O=C(COC(=O)c1cccs1)Nc1ccccc1Cl | 8.81% | – |
| COc1ccc(-c2ccc(CN3C(CC(C)C)C(=O)N(Cc4cn(CC5CCCCC5)nn4)CCS3(=O)=O)cc2)cc1 (centres undefined) | – | 18.4 µM (active) |
| O=S(=O)(NCC1CC1)c1ccc(F)c(Cl)c1 | 8.32% | – |
| O=C(CSc1nc(-c2ccco2)cc(C(F)(F)F)n1)N1CCc2ccccc2C1 | -27.6% | – |
| CCc1nnc(NC(=O)/C=C/c2ccc(C)o2)s1 | 0.648% | – |
| COc1ccc(CCN2C(=O)CC(N3CCC(C(N)=O)CC3)C2=O)cc1OC (centres undefined) | – | 25.9 µM (active) |
| O=C(CCCCCNC(=O)c1ccccc1)N/N=C/c1ccccc1 | -4.67% | – |
| CC(=O)NC(CC(=O)Nc1ccc(S(=O)(=O)N2CCOCC2)cc1)c1ccccc1 (centres undefined) | 0.997% | – |
| Cc1ccc(CC2CC(=O)N(c3cc(C)ccc3C)C2=O)cc1 (centres undefined) | 2.68% | – |
| Cc1cccc(NC(=O)NC2(C)CCS(=O)(=O)C2)c1 (centres undefined) | 25.1% | – |
| COc1cc(/C=C/C(=O)O)cc(S(=O)(=O)Nc2ccccc2SC)c1OC | 1.85% | – |
| CCOC(=O)C1CCCN(C(=O)C2CCN(c3nnc(-n4cccc4)s3)CC2)C1 (centres undefined) | -2.31% | – |
| CC1(C)C=Cc2c(ccc(C(=O)/C=C/c3ccccc3)c2O)O1 | – | 7.94 µM (active) |
| COc1ccc(-c2ccc(C(=O)NC(C)C)c3occc23)c(C)c1 | – | 14.6 µM (active) |
| O=C(NC1CCN(Cc2ccccc2)CC1)c1c(F)cccc1F | – | inactive |
| CCc1cc(C(=O)Nc2nnc(C3CC3)s2)sc1C | -2.49% | – |
| c1ccc(-c2cn3cccnc3n2)cc1 | -0.0131% | – |
| CC1CC(C)CN(C(=O)C2CC(=O)N(c3ccc(F)cc3)C2)C1 (centres undefined) | -20.7% | – |
| OC(CBr)C[n+]1cccc2cc(Br)ccc21 (centres undefined) | – | 4.47 µM (active) |
